High-throughput results deposited in PubChem BioAssay by National Center for Advancing Translational Sciences (NCATS).
TDP1 block: inhibitors of human tyrosyl-DNA phosphodiesterase TDP1. recombinant TDP1, AlphaScreen DNA substrate cleavage. Potency, µM (series often up to 130 µM), inactives show at the highest dose activity change, negative = inhibition, hits mostly inhibitors. Q9NUW8. hit rate 0.28% among 350,000. AID 485290; further: potency means the concentration at half of the fitted maximal effect; nearly all actives have a fitted effect of over 40% in size
Target sequence (Q9NUW8 whole entry, looked up): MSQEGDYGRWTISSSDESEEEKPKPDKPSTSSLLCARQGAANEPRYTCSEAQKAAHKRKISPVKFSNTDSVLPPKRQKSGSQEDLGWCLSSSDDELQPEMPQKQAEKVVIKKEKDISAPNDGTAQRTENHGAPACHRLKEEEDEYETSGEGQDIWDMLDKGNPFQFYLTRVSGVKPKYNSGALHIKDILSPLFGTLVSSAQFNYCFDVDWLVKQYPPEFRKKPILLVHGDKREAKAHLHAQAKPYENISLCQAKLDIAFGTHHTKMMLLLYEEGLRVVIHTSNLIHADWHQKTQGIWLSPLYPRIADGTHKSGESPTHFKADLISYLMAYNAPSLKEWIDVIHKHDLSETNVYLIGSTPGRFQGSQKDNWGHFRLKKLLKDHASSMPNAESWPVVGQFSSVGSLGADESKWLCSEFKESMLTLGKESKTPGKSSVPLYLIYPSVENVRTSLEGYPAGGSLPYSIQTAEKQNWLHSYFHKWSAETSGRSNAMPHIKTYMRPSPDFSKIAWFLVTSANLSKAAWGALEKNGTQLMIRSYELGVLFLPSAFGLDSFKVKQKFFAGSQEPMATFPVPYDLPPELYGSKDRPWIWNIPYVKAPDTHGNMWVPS
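Signal: AlphaScreen proximity between streptavidin donor and anti-FITC acceptor beads on intact substrate. Reaction: Tdp1 1 nM, substrate 15 nM final, 5 min RT after 15 min compound preincubation.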
Giardia killer: kills Giardia lamblia | Giardia lamblia trophozoite viability | activity change, % at 7.66 µM, hits read low | hit rate 0.15% among 340,000; in the data active means activity change below about -80%; inconclusive means between about -30% and that limit;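 further: parasites exposed to compound for two days anaerobically before the ATP read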
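Each well holds 100 Giardia trophozoites and compound. After two days (48 hrs) at 37 deg C in anaerobic conditions, ATP is quantified by luminescence.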
IL1B secr inh: inhibitors of inflammasome signaling (IL-1 beta secretion) | activity change, % at 57.5 µM | hit rate 4.7% among 360,000 | THP-1 LPS/ATP IL-1B secretion, AlphaLISA, 16 h; stronger effect = lower value | AID 743279; in the data active means activity change below about -50%; inconclusive means mostly about -30% to -49%
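THP-1 cells pretreated 1 hr with compounds (up to 57.5 uM final), then stimulated with LPS (250 ng/mL final) plus ATP (1.25 mM final); secreted IL-1B measured by AlphaLISA after 16 hr, decreased signal indicating inhibition.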
DT40 TDP1 no CPT: qHTS for Inhibitors of human tyrosyl-DNA phosphodiesterase 1 (TDP1): qHTS in cells in absence of CPT; AID 686978, 2013; DT40 Tdp1-/- hTDP1 cells, no CPT, ATP luminescence, 48 h; hit rate 15% among 420,000; Potency, µM (series often up to 46.2 µM), without a hit: top-dose activity change, negative = growth inhibition, actives largely listed as inhibitors; further: potency means the concentration at half of the fitted maximal effect; nearly all actives have a fitted effect of over 55% in size
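Cells were dispensed at 400 per well, compounds added by pin tool, plates incubated ≥48 hr at 37 °C, then CellTiter-Glo added for 30 min at room temperature before luminescence reading. Line: DT40 Tdp1-/- complemented with hTDP1; camptothecin omitted.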
TDP1 cell CPT: growth inhibition of DT40 Tdp1-/-;hTDP1 cells with camptothecin (screen for TDP1 inhibitors); AID 686979; Potency, µM (top dose mostly 46.2 µM), inactives show top-dose activity change, negative = growth inhibition, most hits filed as inhibitors; chicken DT40 Tdp1-/-;hTDP1 cells + 20 nM CPT, ATP luminescence, 48 h; hit rate 12% among 420,000; further: potency means the concentration at half of the fitted maximal effect; nearly all actives have a fitted effect of over 55% in size
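Chicken DT40 Tdp1-/- cells stably complemented with human TDP1 were seeded at 400 cells/well in medium containing 20 nM camptothecin, exposed to pin-transferred compounds, and grown at 37 °C for at least 48 hr. Viability was read as ATP luminescence.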
ELG1 repair inh: blocks ELG1-dependent DNA repair in HEK293T cells. AID 504467. HEK293T ELG1-luciferase reporter, luminescence, 16 h; DNA damage induced by 5-fluorouridine. Potency, µM (titrated, usually from 46.1 µM), for the others: at the highest dose activity change, negative = inhibition, usual class: inhibitors. hit rate 2.3% among 330,000; further: potency means the concentration at half of the fitted maximal effect; nearly all actives have a fitted effect of over 55% in size
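Overnight (16 hr) co-exposure of 2,000 cells/well to 5-fluorouridine and compound at 37 °C preceded detection. Luciferase was quantified via ONE-Glo luminescence; loss of signal denotes inhibition.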
Starred values were filed as active, the others as inactive; ? = inconclusive; nt = not tested or not shown; [ ] = dose if it differs, or a comment. Only some compounds are listed: those with a hit (about 19% of all), similar ones and a draw of the others. Unless noted, the call rests on the fitted dose curve; in most records, active means well fitted curve in the direction sought with a large enough effect; inconclusive means small, poorly fitted or top-dose-only effect, or another doubt; inactive means no such curve, though single readings can be large; an effect the other way counts as inactive or inconclusive. On the % scale 0 is the no-effect control and ±100 the full control effect.

SMILES	TDP1 block	Giardia killer	IL1B secr inh	DT40 TDP1 no CPT	TDP1 cell CPT	ELG1 repair inh
CCc1ccc(S(=O)(=O)c2c(C(=O)c3ccc(C)c(C)c3)cnc3ccccc23)cc1	0.0%	nt	nt	13µM*	?	nt
Cc1ccc(-c2onc(C)c2C)cc1S(=O)(=O)N1CCC(C)CC1	-7.9%	nt	nt	?	20.6µM*	nt
CCOc1ccc(NC(=O)c2ccc(S(=O)(=O)N(C)C)cc2)cc1	2.1%	-19.0	0.9	-20.7%	-23.0%	-9.0%
O=S(=O)(NCCc1csc(-c2cccnc2)n1)c1ccc(F)cc1	5.6%	6.3	15.6	-11.0%	3.3%	-2.8%
CCOC(=O)Cc1c(C)nc2c(-c3ccccc3OC)c(C)nn2c1C	3.9%	-4.3	-10.9	?	-26.5%	-22.2%
Cc1cc(C)cc(NC(=O)OCCN2CCN(Cc3ccccc3)CCC2=O)c1	11.2%	18.0	-0.8	23.1µM*	-22.9%	?
CC1=C(C(=O)Nc2ccc(C(=O)N3CCN(c4cccc(Cl)c4)CC3)cc2)SCCO1	7.6%	4.3	?	-22.1%	?	-16.6%
Cc1ccc(S(=O)(=O)N2CCN(Cc3nnc(-c4c(-c5ccccc5)noc4C)o3)CC2)cc1	0.6%	3.6	-10.0	14.6µM*	14.6µM*	?
CCc1cccc(C)c1NC(=O)C(NS(=O)(=O)c1ccc2c(c1)CCC(=O)N2)c1ccccc1 (stereo unspecified)	0.0%	nt	nt	-29.2%	-22.2%	nt
COc1cc(NC(=S)NC(=O)c2ccc(C(C)(C)C)cc2)ccc1NC(=O)c1cccs1	4.6%	5.2	-2.1	18.4µM*	?	8.2%
CN(NS(=O)(=O)c1ccc(Cl)cc1)c1nc(C(F)(F)F)nc2ccccc12	0.5%	-3.8	25.9	13.4%	-0.9%	23.1µM*
O=[N+]([O-])c1ccc(CSc2nnc(Cc3ccccc3)o2)cc1	1.9%	-1.9	-4.7	-5.4%	-20.3%	-13.9%
CCC(=O)N1CCc2cc(S(=O)(=O)N3CCN(c4cc(C)ccc4C)CC3)ccc21	3.3%	19.3	35.5	-15.3%	0.2%	-0.2%
COc1cc(OC)c(/C=N/N2CCN(c3ccccc3OC)CC2)c(OC)c1	9.0%	18.4	-3.1	-0.8%	-17.4%	9.3%
CCn1cc(C(=O)O)c(=O)c2cc(F)c(N3CCN(C(=S)NC(=O)c4cc(OC)cc(OC)c4)CC3)cc21	44.7µM*	1.0	0.9	?	?	?
CNC(=O)c1ccc(NC(=O)CC23CC4CC(CC(C4)C2)C3)cc1	nt	43.1	16.4	?	10.9%	9.2µM*
Cc1cccc(N2CCN(S(=O)(=O)c3cn(C)cn3)CC2)c1C	3.4%	-8.4	18.4	3.6%	5.6%	19.3%
CN=c1sc2ccccc2n1CC(O)COc1ccccc1 (stereo unspecified)	4.2%	-0.6	0.0	18.4µM*	?	-11.1%
COc1ccc([N+](=O)[O-])cc1NC(=O)c1cn(-c2ccc(Cl)cc2)c(=O)c2ccccc12	0.6%	-6.8	1.9	-20.7%	-14.4%	-14.2%
CC(NC(=O)C1CCCCC1)C(=O)NC1=NCCS1 (stereo unspecified)	6.1%	-8.4	-13.6	1.4%	-6.0%	2.6%
COc1ccc(COc2cc(-c3cccc(OC)c3)nc3ccc(NC(=O)c4ccc(C)cc4)cc23)cc1	11.2%	-9.3	71.7	13µM*	?	?
COc1ccc(N2CCN(c3nc(Cl)nc(Nc4ccc(F)cc4)n3)CC2)cc1	7.6%	12.2	-78.9*	18.4µM*	18.4µM*	?
CCOc1ccc(CCN2C(=O)C(=O)N([C@@H](Cc3ccccc3)CN3CCC[C@H]3CN3C(=O)C(=O)NC[C@@H]3Cc3ccc(O)cc3)C[C@@H]2Cc2ccc(O)cc2)cc1	nt	nt	-60.1*	?	?	nt
NC(=O)C1CCN(c2oc(-c3ccc(F)cc3)nc2S(=O)(=O)c2ccccc2)CC1	3.4%	-4.5	-2.0	?	?	?
COc1ccc(N(CC(=O)Nc2ccc(OC)cc2OC)S(=O)(=O)c2ccccc2)cc1	-2.4%	-5.6	13.7	18.4µM*	23.1µM*	?
SMILES	TDP1 block	Giardia killer	IL1B secr inh	DT40 TDP1 no CPT	TDP1 cell CPT	ELG1 repair inh
CCC(=O)Nc1ccc(NC(=O)CSc2nnnn2-c2ccc(OC)cc2)cc1	nt	19.0	8.3	-18.5%	-9.6%	-0.2%
O=C(N[C@@H](Cc1ccccc1)C(=O)N1CCN(S(=O)(=O)c2ccccc2F)CC1)c1ccco1	0.7%	?	5.5	?	?	-14.5%
OC[C@@H]1[C@@H](c2ccccc2)C(c2ccccc2)=NN1c1ccccc1	-14.9%[56.1 µM]	-5.1	6.6	16.4µM*	?	?
CC1(C)CC(=O)C=C(c2ccc(-c3ccc(S(C)(=O)=O)cc3)cc2)C1=O	nt	nt	23.9	11.6µM*	20.6µM*	nt
CCOc1cccc(C(=O)NNC(=O)CCC(=O)O)c1	5.1%	2.3	-0.3	-25.2%	-1.7%	8.4%
O=C(O)c1cc(=O)c2cc(Cl)ccc2[nH]1	3.0%	nt	nt	nt	nt	nt
COc1ccc(S(=O)(=O)N2CCN(C(=O)CCc3c[nH]c4ccccc34)CC2)cc1	4.6%	-4.4	-13.0	?	-19.8%	?
CCOc1ccc(S(=O)(=O)N(CC(=O)NC2CCCCC2C)Cc2ccco2)cc1 (stereo unspecified)	2.4%	30.7	?	25.9µM*	14.6µM*	?
COc1ccc(Br)cc1CN(C)C(=O)Cc1ccc(S(=O)(=O)N2CCOCC2)s1	10.3%	-0.8	-2.5	20.6µM*	?	-27.6%
CCOc1ccc(CNC(=O)CN2C(=O)CCn3nc(-c4cn(C)c5ccccc45)cc32)cc1OC	5.3%	nt	nt	-8.0%	-13.2%	nt
Cc1cc(-c2ccnc(-n3ncc(C(=O)NCc4cccnc4)c3C3CC3)n2)c(C)s1	nt	nt	nt	?	-12.0%[9.04 µM]	nt
CC(C)(C)OC(=O)CC[C@@H](C(=O)NCCCCCCCCCCC(=O)N1CCN(C(=O)OC(C)(C)C)CC1)n1cc(CCCCCNC(=O)OC(C)(C)C)nn1	-1.8%	-0.8	4.6	4.11µM*	5.8µM*	-21.3%
O=C(CN1CCCC1c1cccs1)Nc1cc(S(=O)(=O)N2CCCCC2)ccc1Cl (stereo unspecified)	nt	-2.7	-14.7	?	16.4µM*	nt
Cc1noc(C)c1S(=O)(=O)N1CCC(C(=O)Nc2ccccn2)CC1	2.0%	3.9	-21.2	-15.0%	-9.9%	nt
CCn1cc(C(=O)N[C@@H](CCSC)C(=O)NCCCn2ccnc2)c(=O)c2cc3c(cc21)OCO3	1.9%	1.7	18.4	3.5%	2.4%	10.5%
O=c1c2cn[nH]c2nc(SCc2cc(=O)n3cc(Br)ccc3n2)n1-c1ccc(Br)cc1	5.4%	5.4	-51.0*	?	?	?
O=[N+]([O-])c1ccc2nc(CO)[nH]c2c1	nt	nt	nt	0.501µM*	?	nt
